# The source made the active and inactive calls. Rule for the calls: active = hit-call score of the fitted dose curve at least 0.9, where 1 is the maximum; inactive = score below 0.9.
# Biological target: Hepatocyte nuclear factor 6 (Homo sapiens) (UniProt Q9UBC0)
# Test: ATG_HNF6_CIS: Attagene CIS-FACTORIAL HepG2 Assay for human Hepatocyte Nuclear Factor 6 (HNF6) (AID 2282952)
# Details: HepG2 Attagene cis-factorial HNF6 reporter transcription; actives raise or lower the signal
# Protocol: ATG_CIS is a cell-based, multiplexed-readout assay that uses HepG2, a human liver cell line, with measurements taken at 24 hours after chemical dosing in a 24-well plate.ATG_HNF6_CIS is one of 52 assay component(s) measured or calculated from the ATG_CIS assay. It is designed to make measurements of mRNA induction, a form of inducible reporter, as detected with fluorescence intensity signals by Reverse transcription polymerase chain reaction (RT-PCR) and Capillary electrophoresis technology.Data from the assay component ATG_HNF6_CIS was analyzed into 1 assay endpoint. This assay endpoint, ATG_HNF6_CIS, was analyzed with bidirectional fitting relative to DMSO as the negative control and baseline of activity. Using a type of inducible reporter, measures of mRNA for gain or loss-of-signal activity can be used to understand the reporter gene at the transcription factor-level as they relate to the gene ONECUT1. Furthermore, this assay endpoint can be referred to as a primary readout, because this assay has produced multiple assay endpoints where this one serves a reporter gene function. To generalize the intended target to other relatable targets, this assay endpoint is annotated to the dna binding intended target family, where the subfamily is homeobox protein.
# Human liver HepG2 cells are transiently transfected with multiple reporter transcription units (MRTUs) in 6-well plates using FuGene 6 reagent (Roche; 3 ml FuGene/1 mg DNA). The MRTU constructs are regulated by a cis-regulating element (promoter). […] A major difference between the CIS and TRANS system is that in CIS activities of endogenous TFs are measured, whereas the TRANS assay evaluates changes in activities of exogenous, chimeric NR-Gal4 proteins. […] At the end of 24 hour incubation, total RNA was isolated using TriZol reagent (Invitrogen). The isolated RNA is then reverse-transcribed using oligo(dT) primer and Mo-MLV reverse transcriptase (Invitrogen) with DNAse I (Ambion) treatment for 30 min. The one-tenth of the produced cDNA was amplified by PCR using Taq DNA polymerase (Invitrogen) and two reporter sequence-specific primers. The PCR products were fluorescently labeled by primer extension with 6-arboxyfluorescein (6-FAM) 5'-labeled reporter sequence-specific primer (2 min at 95 C, 20 s at 68 C and 10 min at 72 C) and these products were digested with 5U of HpaI (New England Biolabs) for 2h at 37 C. The fragments were purified using Qiaquick PCR columns (Qiagen), analyzed on an ABI 3130xL genetic analyzer (Applied Biosystems) with peak positions identified by using a set of X-rhodamine (ROX)-labeled MapMarker1000 molecular weight standards (BioVentures). The raw capillary electrophoresis data was processed using Attagraph software (Attagene).
# Hepatocyte nuclear factor 6 (Homo sapiens), sequence (Q9UBC0 whole entry, looked up): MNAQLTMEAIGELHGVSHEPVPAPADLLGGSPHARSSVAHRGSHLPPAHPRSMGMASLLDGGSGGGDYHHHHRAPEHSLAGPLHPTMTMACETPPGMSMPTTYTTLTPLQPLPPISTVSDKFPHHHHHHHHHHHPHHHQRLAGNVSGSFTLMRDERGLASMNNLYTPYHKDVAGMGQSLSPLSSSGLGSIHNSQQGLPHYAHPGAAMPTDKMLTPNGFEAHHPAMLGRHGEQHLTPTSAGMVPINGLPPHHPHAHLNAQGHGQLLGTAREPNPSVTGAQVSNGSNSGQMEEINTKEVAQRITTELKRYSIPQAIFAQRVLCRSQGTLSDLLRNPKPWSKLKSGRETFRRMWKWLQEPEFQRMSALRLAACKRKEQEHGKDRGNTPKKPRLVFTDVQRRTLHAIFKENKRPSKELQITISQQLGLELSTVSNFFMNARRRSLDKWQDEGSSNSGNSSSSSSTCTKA
Structure (SMILES),outcome,AC50
NC(=O)c1ccc([N+](=O)[O-])cc1Cl,inactive,–
CC[N+](CC)(CC(=O)Nc1c(C)cccc1C)Cc1ccccc1,inactive,–
CCCCCCCC#N,inactive,–
CC(C)(Oc1ccc(Cl)cc1)C(=O)O,inactive,–
C=CCOC(=O)C(=C)C,inactive,–
O=S(=O)(O)c1cccc2ccccc12,inactive,–
COCCCN,inactive,–
CCOc1ccc2c(c1)C(C)CC(C)(C)N2 (stereo not given),inactive,–
Clc1ccc(Sc2cc(Cl)c(Cl)cc2Cl)cc1,inactive,–
F[B-](F)(F)F,inactive,–
CN(C)c1ccc(C(c2ccccc2)c2ccc(N(C)C)cc2)cc1,inactive,–
NC(=O)c1ccc(N)cc1,inactive,–
CCCCCCC1CCC(=O)O1 (stereo not given),inactive,–
CC(C)CC(=O)CC(C)CC(C)C (stereo not given),inactive,–
CC/C=C\CC/C=C/C(OCC)OCC,inactive,–
COc1ccccc1OCC(O)CO (stereo not given),inactive,–
CCCCCCCCCCC1CO1 (stereo not given),inactive,–
CCC(C)(CCC(C)C)C(=O)O (stereo not given),inactive,–
O=C(O)Cc1c[nH]c2ccccc12,inactive,–
Cc1ccnc(N)c1,inactive,–

Structure (SMILES),outcome,AC50
Cc1ccccc1S(N)(=O)=O,inactive,–
O=C1NC(=O)C2CC=CCC12 (stereo not given),inactive,–
Cc1cc2nc3c(=O)[nH]c(=O)nc-3n(C[C@H](O)[C@H](O)[C@H](O)CO)c2cc1C,inactive,–
C/C=C(\C)C(=O)OCC/C=C\CC,inactive,–
CCCOCCC,inactive,–
Cc1ccccc1S(=O)(=O)O,inactive,–
CC(C)CC(=O)CC(C)C,inactive,–
CN(C)Cc1cc(C(C)(C)C)c(O)c(C(C)(C)C)c1,inactive,–
Cc1cccnc1,inactive,–
C[C@H]1C[C@H]2[C@@H]3CCC4=CC(=O)C=C[C@]4(C)[C@@]3(F)[C@@H](O)C[C@]2(C)[C@@]1(O)C(=O)CO,inactive,–
CCCCCCCCCCCCCCCCCC[N+](C)(C)C,–,42.2 µM (active)
C[Si](C)(C)O[Si](C)(C)O[Si](C)(C)C,inactive,–
CCCCn1cc[n+](C)c1,inactive,–
CC1(C)S[C@@H]2[C@H](NC(=O)[C@H](N)c3ccccc3)C(=O)N2[C@H]1C(=O)O,inactive,–
Oc1ccc(Oc2ccccc2)cc1,inactive,–
[O-][n+]1ccc(Cl)cc1,inactive,–
CC=CC(=O)O,inactive,–
Sc1nc2ccccc2s1,inactive,–
CNC[C@H](O)[C@@H](O)[C@H](O)[C@H](O)CO,inactive,–
CN(C)N=Nc1ccccc1,inactive,–

# From PubChem BioAssay (EPA / NIEHS)
